About 83,000 compounds went through this panel and 20% of them were active in at least one assay; those are over-represented in the sample as a whole.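 96-well plates, one dose, 48 hours. Percent growth reported; active if below 10.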 Unmarked numbers belong to inactive results. Calls of active or inactive are those of the source.

Among the test systems are NCI-H23 lung; NCI-H322M lung; HOP-62 NSCLC; NCI-H460 lung; HOP-92 NSCLC; NCI-H522 lung; A549/ATCC NSCLC; 786-0 renal; COLO 205 colon; DU-145 prostate; K-562 leukemia; MALME-3M melanoma; MDA-MB-231 breast; RXF 393 renal; SF-268 CNS; SF-295 CNS; SF-539 CNS; UACC-257 melanoma; M14 melanoma; HCT-15 colon.
What all share (assay): NCI-60 one-dose screen, 48 h (100 = growth as untreated, 0 = no growth, -100 = all killed)
What all share (conditions): 10 µM unless noted

For `COc1cc(C(C)n2cc(-c3ccccc3)nn2)ccc1OC1CCCCC1` (stereo not given), the growth was 47.7% with NCI-H23 lung; 78.1% with NCI-H322M lung; 69.4% with HOP-62 NSCLC; 70.5% with NCI-H460 lung; 69.9% with HOP-92 NSCLC; 50.3% with NCI-H522 lung. Besides, the growth with A549/ATCC NSCLC was 61.6%; with 786-0 renal, 78.1%; in the test with COLO 205 colon it was 97.9%; with DU-145 prostate, 84.3%; in the test with K-562 leukemia it was 25.9%; in the test on MALME-3M melanoma it was 87.7%. The growth in the test with MDA-MB-231 breast was 77.9%; in the test with RXF 393 renal it was 98%; with SF-268 CNS, 78.2%; in the test on SF-295 CNS it was 41.2%; in the test on SF-539 CNS it was 65%; in the test with UACC-257 melanoma, 52.1%. Besides, the growth in the test with M14 melanoma was 79.1%; in the test on HCT-15 colon, 61.2%.

As to `Cc1nc(Nc2cn[nH]c2C(=O)Nc2ccc(CN3CCN(C)CC3)cc2)c2ccsc2n1`, the growth in the test with NCI-H23 lung was 95.5%; in the test on NCI-H322M lung it was 88.1%; in the test on HOP-62 NSCLC, 107%; with NCI-H460 lung, 109%; with HOP-92 NSCLC it was 90.6%; in the test on NCI-H522 lung it was 72%. Besides, the growth with A549/ATCC NSCLC was 66.9%; in the test with 786-0 renal, 65.1%; in the test on COLO 205 colon, 94.1%; in the test with DU-145 prostate it was 102%; in the test with K-562 leukemia, 72.2%; in the test on MALME-3M melanoma, 132%. In addition, the growth in the test on MDA-MB-231 breast is 82.4%; in the test with RXF 393 renal, 61.7%; with SF-268 CNS, 88.2%; in the test on SF-295 CNS it was 118%; in the test with SF-539 CNS, 78.4%; in the test on UACC-257 melanoma, 98.3%. Also, the values for the growth in the test on M14 melanoma and with HCT-15 colon were 98.9% and 81%, respectively.

For `C#CCn1cc(C=C2C(=O)N(C)C(=O)N(C)C2=O)c2cc(Cl)ccc21`, the growth is 110% in the test with NCI-H23 lung; 102% in the test on NCI-H322M lung; 107% with HOP-62 NSCLC; 106% with NCI-H460 lung; 107% with HOP-92 NSCLC; 88.7% in the test with NCI-H522 lung. Also, the growth in the test with A549/ATCC NSCLC is 120%; in the test with 786-0 renal it was 111%; in the test with COLO 205 colon, 122%; in the test on DU-145 prostate it was 112%; in the test on K-562 leukemia it was 106%; with MALME-3M melanoma, 97.9%. Besides, the growth with MDA-MB-231 breast is 105%; in the test on RXF 393 renal it was 103%; in the test with SF-268 CNS it was 96.8%; in the test with SF-295 CNS, 96.4%; in the test on SF-539 CNS it was 94.5%; with UACC-257 melanoma it was 112%. Also, the results for the growth in the test with M14 melanoma and with HCT-15 colon were 108% and 111%, respectively.

As for `C=C[C@@H]1CCC/C=C/[C@@H]2C[C@H](O)C[C@H]2[C@H](O)/C=C/C(=O)O1`, the growth was 5.64% (active) in the test on NCI-H23 lung; 38.3% in the test with NCI-H322M lung; 19.2% with HOP-62 NSCLC; 13.5% in the test with NCI-H460 lung; 25.5% in the test with HOP-92 NSCLC; -24.5% (active) with NCI-H522 lung. The growth was 22.6% with A549/ATCC NSCLC; -12.9% (active) in the test on 786-0 renal; -78.4% (active) in the test with COLO 205 colon; 21.1% in the test on DU-145 prostate; 11.4% with K-562 leukemia; -12.5% (active) in the test on MALME-3M melanoma. For the same compound, the growth in the test on MDA-MB-231 breast is -47.9% (active); with RXF 393 renal it was -5.1% (active); in the test on SF-268 CNS, 8.16% (active); with SF-295 CNS, 14.6%; with SF-539 CNS, 30.3%; in the test on UACC-257 melanoma it was 33.5%. The growth with M14 melanoma was 21%; in the test with HCT-15 colon, 11.6%.

For the compound `CCOc1ccc(-c2nonc2NC(=O)c2cccc(C)c2)cc1OCC`, the growth in the test with NCI-H23 lung is 78.9%; with NCI-H322M lung, 93.1%; in the test on HOP-62 NSCLC, 96.9%; with NCI-H460 lung, 55.9%; with HOP-92 NSCLC it was -8.71% (active); with NCI-H522 lung, 84%. In addition, the growth is 65.4% with A549/ATCC NSCLC; 73.9% with 786-0 renal; 36.8% with COLO 205 colon; 80.5% in the test with DU-145 prostate; 11% with K-562 leukemia; 59.6% in the test on MALME-3M melanoma. Besides, the growth with MDA-MB-231 breast is 76.5%; in the test with RXF 393 renal it was 65.3%; in the test on SF-268 CNS it was 84.1%; with SF-295 CNS it was 27.8%; with SF-539 CNS it was 80.8%; with UACC-257 melanoma it was 89.4%. Besides, the growth in the test on M14 melanoma was 71.3%; in the test with HCT-15 colon, 65.2%.

On to `O=C(O)CCC(=O)c1ccc(C2CCCCCC2)cc1`, for which the growth is 97.9% with NCI-H23 lung; 97.5% in the test with NCI-H322M lung; 98.8% in the test with HOP-62 NSCLC; 107% in the test with NCI-H460 lung; 99.7% in the test on HOP-92 NSCLC; 87.5% in the test with NCI-H522 lung. The growth is 99.6% in the test on A549/ATCC NSCLC; 95.8% in the test on 786-0 renal; 104% in the test on COLO 205 colon; 108% with DU-145 prostate; 90.2% with K-562 leukemia; 91.5% in the test on MALME-3M melanoma. Besides, the growth is 109% in the test with MDA-MB-231 breast; 115% with RXF 393 renal; 97.5% with SF-268 CNS; 97.4% in the test on SF-295 CNS; 97.1% in the test with SF-539 CNS; 94.6% in the test with UACC-257 melanoma. Further, the values for the growth in the test with M14 melanoma and with HCT-15 colon were 102% and 105%, respectively.

With `O=C(Nc1ccc(Br)cc1F)c1cc(F)ccc1O`, the growth is 3.95% (active) in the test on NCI-H23 lung; 10.4% in the test with NCI-H322M lung; 2.13% (active) in the test on HOP-62 NSCLC; 3.38% (active) with NCI-H460 lung; -11.3% (active) in the test with HOP-92 NSCLC; -1.14% (active) in the test with NCI-H522 lung. The growth was 9.75% (active) with A549/ATCC NSCLC; -4.66% (active) with 786-0 renal; 16.2% in the test on COLO 205 colon; 15.4% in the test on DU-145 prostate; 8.73% (active) with K-562 leukemia; -21% (active) with MALME-3M melanoma. Further, the growth is -25.5% (active) in the test with MDA-MB-231 breast; 4.59% (active) in the test with RXF 393 renal; 12.6% with SF-268 CNS; -58.3% (active) in the test with SF-295 CNS; 4.66% (active) in the test with SF-539 CNS; -11.2% (active) in the test with UACC-257 melanoma. Besides, the values for the growth in the test on M14 melanoma and with HCT-15 colon were -11.3% (active) and 2.25% (active), respectively.

Take `CCN1CCN(c2cc(C)c3cc(NC(=O)c4ccc(OC)c(OC)c4)ccc3n2)CC1`: the growth with NCI-H23 lung is 58.2%; in the test with NCI-H322M lung, 50.7%; in the test on HOP-62 NSCLC, 50.7%; with NCI-H460 lung, 25.4%; in the test with HOP-92 NSCLC it was 56.4%; with NCI-H522 lung, 51.8%. Moreover, the growth was 33.3% in the test on A549/ATCC NSCLC; 49% in the test with 786-0 renal; 11.9% in the test on COLO 205 colon; 34.5% in the test with DU-145 prostate; 7.23% (active) in the test on K-562 leukemia; 39.7% in the test on MALME-3M melanoma. The growth in the test on MDA-MB-231 breast is 47.9%; in the test with RXF 393 renal it was 31.1%; in the test with SF-268 CNS, 50.8%; with SF-295 CNS it was 32%; in the test on SF-539 CNS it was 45.2%; in the test with UACC-257 melanoma, 57.9%. Further, the growth with M14 melanoma is 30.2%; with HCT-15 colon it was 30.3%.

The values above are taken from PubChem BioAssay (NCI).
